# Screens from PubChem.
# Rab9 promoter act – activators of Rab9 promoter | Potency, µM (titrated, usually from 9.22 µM), without a hit: top-dose activation, negative = inhibition, actives largely listed as activators | 2.8% of 320,000 active | Huh7 Rab9 promoter-luciferase reporter, luminescence, 24 h | AID 485297; also: % of control where 0% means no effect; nearly all actives have a fitted effect of over 60% in size
#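 Steps: seed 1500 Huh7 Rab9-luc cells per well, rest 2 h at 37 °C; add compound in DMSO; incubate 24 h; add luciferase reagent, 10 min ambient; read luminescence.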
# ELG1 DNA repair – blocks ELG1-dependent DNA repair in HEK293T cells. HEK293T ELG1-luciferase reporter, luminescence, 16 h; DNA damage induced by 5-fluorouridine. Potency, µM (doses to about 46.1 µM), for inactives: top-dose activity change, negative = inhibition, usual class: inhibitors. 2.3% of 330,000 active. AID 504467; also: % is scaled to controls: 0 for no effect and ±100 for the full control effect; nearly all actives have a fitted effect of over 55% in size
#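 Quantitative HTS, concentration-response format. 2,000 cells/well co-treated with 5-fluorouridine and compound, 16 hr in 5% CO2 at 37 °C; ONE-Glo luminescence read after 30 min.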
# SMN2 splice up – increases expression of the SMN2 splice variant. HEK293 SMN2-luciferase splicing reporter, luminescence, 30-36 h. Potency, µM (doses to about 46.1 µM), for inactives: at the highest dose activity change, positive = activation, most hits filed as activators. 2.8% of 210,000 active. AID 1458; also: % of control where 0% means no effect; nearly all actives have a fitted effect of over 55% in size
#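 qHTS luciferase splicing reporter: luminescence rises when SMN2 exon 7 is included in transfected HEK293 cells. Compound exposure lasted 30-36 h at 37C, with 4.5 mM final sodium butyrate as control, followed by a ONE-Glo read.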
# FLuc counter – firefly luciferase modulation, counter-screen for miR-21 project | P08659 | purified FLuc, Km substrates, luminescence inhibition | Potency, µM (doses to about 57.5 µM), for inactives: at the highest dose activity change, negative = inhibition, actives largely listed as inhibitors | 6.9% of 360,000 active;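 also: plate controls were vehicle for no effect and reference inhibitor for full effect; nearly all actives have a fitted effect of over 55% in size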
# Target sequence (P08659 whole entry, looked up): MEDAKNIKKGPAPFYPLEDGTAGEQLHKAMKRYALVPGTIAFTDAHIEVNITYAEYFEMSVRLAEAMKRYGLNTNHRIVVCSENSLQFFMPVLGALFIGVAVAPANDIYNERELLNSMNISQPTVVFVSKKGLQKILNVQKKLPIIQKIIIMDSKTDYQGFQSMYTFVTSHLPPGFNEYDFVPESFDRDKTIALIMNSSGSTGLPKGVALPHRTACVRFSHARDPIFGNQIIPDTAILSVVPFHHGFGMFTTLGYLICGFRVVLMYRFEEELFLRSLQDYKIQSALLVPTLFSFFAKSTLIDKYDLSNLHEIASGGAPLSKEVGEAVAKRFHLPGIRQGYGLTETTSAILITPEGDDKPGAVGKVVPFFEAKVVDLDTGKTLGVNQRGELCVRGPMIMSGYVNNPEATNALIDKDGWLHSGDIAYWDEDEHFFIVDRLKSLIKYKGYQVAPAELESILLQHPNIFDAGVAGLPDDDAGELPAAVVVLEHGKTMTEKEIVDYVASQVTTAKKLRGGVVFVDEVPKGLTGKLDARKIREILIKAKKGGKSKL
#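 Biochemical qHTS of compounds, final roughly 60 µM downward over six points, against 10 nM purified firefly luciferase using Km concentrations of substrates (10 uM D-luciferin, 10 uM ATP) in Tris acetate pH 7.5 buffer; luminescence output.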
# ELG1 genotox – induces genotoxicity in HEK293T cells with luciferase-tagged ELG1. Potency, µM (top dose mostly 46 µM), for inactives: at the highest dose activity change, positive = activation, usual class: activators. HEK293T ELG1-luciferase reporter, luminescence, 16 h. 1.3% of 330,000 active; also: % of control where 0% means no effect; nearly all actives have a fitted effect of over 60% in size
#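 After overnight (16 hr) compound treatment at 37 °C, ELG1-luciferase HEK293T cells were lysed with ONE-Glo; luminescence quantified 30 min later at room temperature.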
# NPC1 prom act – NPC1 promoter activation; Huh7 NPC1 promoter luciferase reporter, 24 h; Potency, µM (doses to about 9.22 µM), inactives show at the highest dose activation, hits mostly activators; 2.4% of 320,000 active; AID 485313; also: % of control where 0% means no effect; nearly all actives have a fitted effect of over 60% in size
#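 NPC1 promoter–luciferase Huh7 cells; 24 h compound; luminescence.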
# * marks the source's active call; other numbers are inactive results; ? = inconclusive; / = not tested or not shown; [ ] = another dose, or the depositor's remark. Compounds with a hit are over-represented: about 9.4% of the library has one in this group of screens. Calls follow the shape of the dose curve; as a rule, active = well fitted curve in the direction sought with a large enough effect; inconclusive = small, poorly fitted or top-dose-only effect, or another doubt; inactive = no such curve, though single readings can be large; an effect the other way counts as inactive or inconclusive. Potency is read from the fitted curve at half-maximal effect.
SMILES,Rab9 promoter act,ELG1 DNA repair,SMN2 splice up,FLuc counter,ELG1 genotox,NPC1 prom act
CCOc1ccccc1NC(=O)c1ccc2c(c1)C(=O)N(CC1CCCO1)C2=O (centres undefined),0%,6%,/,6%,2%,-8%
COCCn1c(C)cc(C(=O)COC(=O)c2ccc(-n3nc(C)cc3C)cc2)c1C,1%,-10%,-21%,?,0%,-9%
COc1ccc(-c2noc(C3CCCN(C(=O)c4ccc(C)cc4)C3)n2)cc1 (centres undefined),-1%,-16%,/,?,-5%,-1%
Clc1ccccc1-c1nnc(-c2cccs2)o1,1.3µM*,?,11µM*,9.5µM*,?,2.2µM*
Cc1cc(C)nc(Nc2n[nH]c(-c3ccccc3C)n2)n1,1.8µM*,?,11µM*,9.5µM*,21µM*,2µM*
Cn1c(O)c(N=NC(=O)c2ccco2)c2ccccc21,2.2µM*,?,10µM*,4.8µM*,?,4µM*
O=C(Cc1ccc(Cl)cc1)Nc1ccc(N2CCN(C(=O)c3ccco3)CC2)c(Cl)c1,2%,13µM*,-50%,-5%,-8%,-5%
O=C(CCn1c(=O)c2sccc2n(Cc2cccc(F)c2)c1=O)NCc1ccc2c(c1)OCO2,/,/,1%,-1%,/,/
Cc1cc(OC(=O)c2ccccc2Br)cc(=O)n1C,-2%,?,-1%,21µM*,-5%,3%
CC1=Nc2ccccc2/C1=C/c1c(N)n2c(S(=O)(=O)CC(C)C)nsc2nc1=O,-5%,15%,-20%,17µM*,2%,2%
Cc1ccc(/C=C/C(=O)Nc2ncc(C)s2)o1,2.8µM*,?,3.2µM*,1.9µM*,?,3.5µM*
Cn1c(=S)[nH]c2sc3c(c2c1=O)CCC(C(C)(C)C)C3 (centres undefined),?,?,/,4.3µM*,7%,?
CCOc1ccc2nc(NC(=O)CN3CCOCC3)sc2c1,7%,?,29%,-18%,?,7%
CCc1nn(-c2ccccc2)c2c1-c1cc(OC)c(OC)cc1C1(N2)C(=O)Nc2ccccc21 (centres undefined),4%,21µM*,12%,0%,-1%,0%
O=C1CN(c2ccccc2)C(=S)N1C(=O)c1ccccc1,4µM*,?,/,24µM*,?,?
CC1=CCC(/C=N\Nc2nnc3c(n2)[nH]c2ccccc23)CC1 (centres undefined),?,?,9%,1.5µM*,?,?
CN(C(=O)CCc1nc(-c2ccccc2F)no1)c1ccc(Cl)cc1,/,/,3%,-6%,/,/
O=C(N/N=C/c1ccc2c(c1)OCO2)c1cccnc1,13%,?,/,27µM*,24%,28%
O=C(Nc1ccc(Cl)cc1)c1ccc(Br)cc1F,1µM*,?,14µM*,3µM*,3.3µM*,1.4µM*
O=C(NCc1cccs1)C1CCN(c2ccc(S(=O)(=O)N3CCOCC3)cc2Cl)CC1,-12%,18µM*,-18%,1%,-9%,-21%
C[C@H]1Cc2c(COc3ccccc3)nc3c(c2CO1)CN(C(=O)NCCc1c[nH]c2ccccc12)CC3,/,/,-4%[9.22 µM],/,/,/
COc1cccc2[nH]c3c(N4CCC5(CC4)OCCO5)ncnc3c12,3%,-11%,/,?,-3%,-4%
Cc1nc2ccccc2cc1OCc1ccc(Cl)cc1,-23%,?,-76%,?,-6%,-14%
COc1ccc(NC(=O)c2csc(Cc3ccc(Cl)cc3)n2)cc1,-12%,?,-23%,24µM*,-1%,1%
CS(=O)(=O)CCCCN=C=S,/,/,-7%,/,/,/
SMILES,Rab9 promoter act,ELG1 DNA repair,SMN2 splice up,FLuc counter,ELG1 genotox,NPC1 prom act
O=C(/C=C/c1ccccc1Br)c1ccc2c(c1)OCO2,11%,?,/,12µM*,21%,17%
CCN(Cc1nc2ccccc2c(=O)[nH]1)C(=O)c1cccc(NC(=O)c2cccs2)c1,-4%,?,/,?,-23%,2%
Cc1cc2nc(SC(C)C(=O)O)[nH]c2cc1C (centres undefined),0%,11%,-3%,21µM*,0%,-1%
CCCOP(=O)(c1ccc(N(C)C)cc1)C(O)c1ccc(N(C)C)cc1 (centres undefined),-6%,0%,/,?,-3%,-1%
Cc1nc(N2CCC(C)CC2)c2oc3ccccc3c2n1,-14%,21µM*,-43%,-3%,-4%,-4%
O=C(N/N=C/c1ccc2c(c1)OCO2)c1cccc(NC(=O)c2ccccc2Cl)c1,25%,?,/,2.7µM*,?,-13%
CCc1ccc(/C=C2/Sc3ccccc3N(CC(=O)NCCCN3CCOCC3)C2=O)cc1,-2%,24%,/,19µM*,7%,-1%
CC[C@]12c3[nH]c4ccc(Cl)cc4c3CCN1C(=O)[C@@H](CC(=O)NCCc1ccccn1)C[C@@H]2C(=O)N1CCN(C(=O)C2CC2)CC1,/,3%,/,/,11%,/
Cc1cccc(/C=C\c2nc3ccccc3c(=O)[nH]2)c1,?,?,2.8µM*,0.85µM*,10µM*,?
CN(CC(=O)Nc1cccc(F)c1)C(=O)CCCNC(=O)c1ccc(Cl)cc1,?,?,/,12µM*,13%,?
COc1ccc(C(=O)NCCc2nc3ccccc3[nH]2)cc1,/,/,-4%,-7%,/,/
c1ccc2oc(-c3csc(N4CCOCC4)n3)cc2c1,0.5µM*,?,3.2µM*,0.76µM*,?,1.3µM*
Cc1ccc(-c2c(C)n3c4c(=O)n(C)c(=O)n(C)c4nc3n2CCCO)cc1,/,/,-51%,0%,/,/
CCn1c(O)c(/C=C2\C=Nc3ccccc32)sc1=Nc1ccc(C)cc1,-2%,21%,-9%,-2%,6%,-11%
N#CC(C#N)=C(N)Nc1cccc(Cl)c1,-2%,?,/,6%,1%,0%
N#CCCn1c(=O)c(CCc2ccccc2)nc2cnc(N3CCOCC3)nc21,/,/,-3%,/,/,/
